Activity calls are given as the source filed them.

From PubChem BioAssay come the findings set out here.

A short description of assay [1]: anti-His antibody binders, primary screen, artefact control for SMM control protein annotation, biochemical, small-molecule microarray, 635 nm fluorescence (AID 1128).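 Note: score merges feature fluorescence with signal-to-noise for each printed compound spot.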 The conditions noted are these: anti-His Alexa647 antibody binding, higher = more signal.
Assay [2] has as its system Human papillomavirus type 1a E7 protein (residues 1-88). Briefly: HPV1a E7 small-molecule binders, primary screen, biochemical, small-molecule microarray, residues 1-88, 635 nm (AID 1129). The conditions noted are these: small-molecule microarray binding, fluorescence 635 nm; higher = more signal.
The target of assay [3] is Focal adhesion kinase 1 (Homo sapiens) (UniProt Q05397). Briefly: small-molecule microarray binders of FAK, primary screen, biochemical, 635/667 nm fluorescence, BSA, DTT (AID 1130).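 Note: composite of spot emission at 667 nm and signal to noise over triplicate slides.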 Conditions: PTK2 binding, 635 nm fluorescence, higher = more signal.
Focal adhesion kinase 1 (Homo sapiens), sequence (Q05397 whole entry, looked up): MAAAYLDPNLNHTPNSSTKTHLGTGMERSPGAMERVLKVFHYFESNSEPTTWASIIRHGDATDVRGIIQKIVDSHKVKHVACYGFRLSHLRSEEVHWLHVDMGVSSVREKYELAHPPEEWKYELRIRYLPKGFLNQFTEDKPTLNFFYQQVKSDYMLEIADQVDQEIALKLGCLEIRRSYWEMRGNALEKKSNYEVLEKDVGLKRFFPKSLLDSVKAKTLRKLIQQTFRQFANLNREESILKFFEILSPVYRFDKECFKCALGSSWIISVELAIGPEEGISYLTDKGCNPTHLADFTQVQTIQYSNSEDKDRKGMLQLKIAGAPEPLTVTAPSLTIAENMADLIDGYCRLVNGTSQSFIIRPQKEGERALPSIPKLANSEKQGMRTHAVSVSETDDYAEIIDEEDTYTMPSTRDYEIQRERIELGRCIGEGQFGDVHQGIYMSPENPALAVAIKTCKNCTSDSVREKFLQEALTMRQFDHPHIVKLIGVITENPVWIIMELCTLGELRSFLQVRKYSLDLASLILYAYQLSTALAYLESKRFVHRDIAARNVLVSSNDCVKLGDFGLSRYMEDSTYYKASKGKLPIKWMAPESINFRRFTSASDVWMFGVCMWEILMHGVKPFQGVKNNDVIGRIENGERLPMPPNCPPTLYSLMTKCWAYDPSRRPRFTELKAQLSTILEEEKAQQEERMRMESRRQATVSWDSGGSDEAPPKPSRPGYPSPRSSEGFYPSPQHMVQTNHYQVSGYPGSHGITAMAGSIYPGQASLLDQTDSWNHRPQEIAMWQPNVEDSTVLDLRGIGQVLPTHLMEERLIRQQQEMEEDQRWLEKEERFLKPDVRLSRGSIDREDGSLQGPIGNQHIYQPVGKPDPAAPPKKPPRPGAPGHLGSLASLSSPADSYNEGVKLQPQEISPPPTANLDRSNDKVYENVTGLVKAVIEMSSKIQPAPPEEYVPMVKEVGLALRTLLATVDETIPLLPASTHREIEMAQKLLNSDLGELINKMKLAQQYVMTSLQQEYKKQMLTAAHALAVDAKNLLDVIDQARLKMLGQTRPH
Assay [4] relates to Fibrinogen (Alexa647-labelled). As to the kind of experiment: fibrinogen binders on compound microarrays, profiling panel, artefact control for SMM control-protein annotation, biochemical, small-molecule microarray, 635/667 nm fluorescence (AID 1131).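 Note: z-score merges 667 nm fluorescence with per-spot signal-to-noise over triplicate slides.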 The conditions noted are these: fibrinogen-A647 binding fluorescence, higher = more signal.
Assay [5] has as its target Follistatin (Homo sapiens) (UniProt P19883). Briefly: follistatin binders on small-molecule microarrays, primary screen, biochemical, small-molecule microarray, 635/667 nm fluorescence (AID 1132). The conditions noted are these: FST binding, 635 nm fluorescence, higher = more signal.
For assay [6], the target named is Fibroblast growth factor 2 (Homo sapiens) (UniProt P09038). Briefly: FGF2 binders on small-molecule microarrays, primary screen, biochemical, small-molecule microarray, 635/667 nm fluorescence (AID 1133). Conditions: small-molecule microarray binding, FGF2, fluorescence 635/667; higher = more signal.
Fibroblast growth factor 2 (Homo sapiens), sequence (P09038 whole entry, looked up): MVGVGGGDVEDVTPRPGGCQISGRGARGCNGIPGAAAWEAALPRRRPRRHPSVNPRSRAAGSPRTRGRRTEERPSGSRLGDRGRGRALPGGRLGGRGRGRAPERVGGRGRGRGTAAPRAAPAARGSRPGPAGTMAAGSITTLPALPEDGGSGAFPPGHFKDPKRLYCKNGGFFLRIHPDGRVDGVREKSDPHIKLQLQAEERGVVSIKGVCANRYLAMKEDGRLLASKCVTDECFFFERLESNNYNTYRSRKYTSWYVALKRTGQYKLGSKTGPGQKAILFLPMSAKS
A short description of assay [7]: mitochondrial membrane potential change in A549 cells, profiling panel, cell-based, JC-1 fluorescence, basal, 24 h, 100 nL (AID 1138).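 Note: A549 lung adenocarcinoma cells under basal conditions with no added stimulus; test concentration not given here.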 The conditions noted are these: higher = more signal.
The test system of the next assay is Lefty1. Briefly: Lefty1 binders on small-molecule microarrays, primary screen, biochemical, small-molecule microarray, 635/667 nm fluorescence (AID 1139). The conditions noted are these: small-molecule microarray binding, fluorescence 635/667; higher = more signal.
Assay [8] concerns wheat germ agglutinin (Triticum aestivum), Alexa647-labelled. As to the kind of experiment: wheat germ agglutinin binders on compound microarrays, profiling panel, artefact control for SMM control-protein annotation, biochemical, small-molecule microarray, 635/667 nm fluorescence (AID 1140).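 Note: score merges 667 nm feature emission with signal to noise over triplicate slides.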 Conditions: WGA-A647 binding, 635 nm fluorescence, higher = more signal.
In assay [9] the target is Luciferin 4-monooxygenase (Photinus pyralis) (UniProt P08659). Briefly: firefly luciferase enzyme inhibitors, primary screen, biochemical, luminescence, purified enzyme, 2006 set (AID 1141).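 Note: cell-free assay with purified firefly luciferase at 100 ng per well in PBS; test concentration not given here.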 Conditions: SteadyGlo luminescence, 30 min, higher = more signal, called active from +8 up or from −8 down.
Luciferin 4-monooxygenase (Photinus pyralis), sequence (P08659 whole entry, looked up): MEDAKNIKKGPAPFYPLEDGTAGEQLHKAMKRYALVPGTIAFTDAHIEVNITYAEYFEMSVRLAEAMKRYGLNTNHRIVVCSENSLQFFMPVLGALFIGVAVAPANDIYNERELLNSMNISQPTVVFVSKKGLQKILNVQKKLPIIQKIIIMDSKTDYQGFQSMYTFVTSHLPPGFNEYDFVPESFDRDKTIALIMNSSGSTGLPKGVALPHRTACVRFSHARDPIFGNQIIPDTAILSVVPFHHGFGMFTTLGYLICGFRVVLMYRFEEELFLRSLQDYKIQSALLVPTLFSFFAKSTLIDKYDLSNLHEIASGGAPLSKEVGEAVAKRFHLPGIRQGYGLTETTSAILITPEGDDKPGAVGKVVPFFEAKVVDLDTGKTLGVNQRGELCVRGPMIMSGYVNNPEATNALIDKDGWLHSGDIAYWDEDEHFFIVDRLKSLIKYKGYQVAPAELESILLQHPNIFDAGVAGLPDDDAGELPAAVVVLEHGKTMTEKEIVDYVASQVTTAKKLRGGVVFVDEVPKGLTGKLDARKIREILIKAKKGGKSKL

Follistatin (Homo sapiens), sequence (P19883 whole entry, looked up): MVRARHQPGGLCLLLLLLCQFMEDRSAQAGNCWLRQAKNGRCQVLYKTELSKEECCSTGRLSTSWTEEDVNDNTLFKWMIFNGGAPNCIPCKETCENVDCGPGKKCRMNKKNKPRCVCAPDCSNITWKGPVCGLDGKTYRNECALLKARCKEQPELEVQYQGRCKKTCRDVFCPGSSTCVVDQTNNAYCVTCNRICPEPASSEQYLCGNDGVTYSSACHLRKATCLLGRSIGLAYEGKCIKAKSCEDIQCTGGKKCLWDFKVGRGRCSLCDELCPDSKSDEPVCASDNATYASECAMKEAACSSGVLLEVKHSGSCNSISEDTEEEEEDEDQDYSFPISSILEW

Consider `O=C1CSC(c2cccc([N+](=O)[O-])c2)N1c1ccccc1` (stereo not given), for which the composite z-score in assay [1] is 0.317; in assay [2], 0.494; in assay [3], -0.0119; in assay [4], 0.667; in [5], 0.244; in assay [6], 0.481. Further, the composite z-score with Lefty1 was 0.257; in assay [8], -0.0002. For the same compound, the figures for the z-score in [7] and in assay [9] were 0.774 and 0.174 (inactive), respectively.
Regarding `COc1cc(NN2C(C(O)c3ccc(I)cc3)C=CC3C(=O)N(C)C(=O)C32)cc(OC)c1OC` (stereo not given), the composite z-score is 2.61 in assay [1]; 0.351 in assay [2]; 1.2 in assay [3]; -0.472 in [4]; -0.0712 in assay [5]; -0.893 in assay [6]. The composite z-score in the assay with Lefty1 is -0.595; in assay [8] it was 0.701. Moreover, the results for the z-score in assay [7] and in assay [9] were 0.223 and -0.977 (inactive), respectively.
Consider `CN(C)CCCNC(=O)[C@@]1(Cc2ccccc2I)c2ccccc2C(=O)N(Cc2ccccc2Cl)[C@H]1c1ccc(CO)cc1`, for which the composite z-score was -0.528 in assay [1]; 1.08 in [2]; 0.224 in assay [3]; 0.788 in assay [4]; -0.292 in [5]; -0.717 in assay [6]. Moreover, the values for the composite z-score (with Lefty1; in assay [8]) were -0.615 and 0.73, respectively. For the same compound, the results for the z-score in assay [7] and in [9] were -1.18 and 0.122 (inactive), respectively.
As to `COC(=O)c1c(CC[C@@H](CO)NC(=O)N[C@@H](C)Cn2cc(C3(O)CCCC3)nn2)oc(C(C)=O)c1C(=O)OC`, the composite z-score in assay [1] is 0.863; in assay [2] it was -0.0221; in assay [3], -0.118; in assay [4], 0.188; in assay [5] it was 0.511; in assay [6], 0.0707. Also, the composite z-score in the assay on Lefty1 worked out at 1.54; in assay [8], 1.3. Besides, the z-score in assay [7] was -0.638; in assay [9], 0.315 (inactive).
In the case of `C=CCN1C(=O)[C@@]2(O[C@@H](CCn3cc([C@H](O)c4ccccc4)nn3)[C@H]([Si](C)(C)c3ccc(OC)cc3)[C@H]2C)c2cc(NC(=O)c3ccc(OC)cc3)ccc21`, the composite z-score in [1] was determined as 0.623; in [2] it was 0.931; in assay [3], 0.386; in assay [4], 0.0475; in assay [5], 0.987; in [6], 0.518. Further, the composite z-score in the assay on Lefty1 is 0.628; in assay [8] it was -0.191. Further, the results for the z-score in assay [7] and in assay [9] were 0.763 and 0.427 (inactive), respectively.
On to `COCC(=C=CC[C@@H](O)c1ccccc1OCCO)C[C@@H](O)c1ccccn1`, for which the composite z-score is -0.415 in assay [1]; 0.845 in assay [2]; 0.287 in assay [3]; -0.853 in assay [4]; 0.968 in assay [5]; 0.466 in assay [6]. For the same compound, the results for the composite z-score (in the assay on Lefty1; in assay [8]) were 0.913 and 0.293, respectively. Besides, the results for the z-score in [7] and in [9] were -0.00359 and -0.578 (inactive), respectively.
As to `Cc1ccc(C(C)CC(O)C2C=CC3C(=O)N(Cc4ccccc4)C(=O)C3N2n2cnnc2)o1` (stereo not given), the composite z-score in assay [1] is 1.54; in assay [2] it was 0.942; in assay [3], -0.103; in assay [4] it was 0.923; in assay [5] it was 0.713; in assay [6], 0.0103. Moreover, the composite z-score with Lefty1 worked out at 0.273; in assay [8] it was 0.842. Further, the figures for the z-score in [7] and in [9] were -1.49 and 0.785 (inactive), respectively.
Regarding `CCOC(=O)C1=CC[C@@H](c2ccc(N(CC)CC)cc2)N(S(=O)(=O)c2ccc(C)cc2)[C@H]1c1ccc([N+](=O)[O-])cc1`, the composite z-score in assay [1] is 0.479; in assay [2], 0.836; in assay [3], 0.718; in assay [4], 0.403; in assay [5], -0.35; in assay [6] it was -1.18. Also, the figures for the composite z-score (in the assay with Lefty1; in assay [8]) were -0.863 and 0.516, respectively. For the same compound, the z-score in assay [7] was 1.53; in assay [9], 0.719 (inactive).
Consider `CO[C@H]1O[C@H](CO)[C@@H](OC(=O)Nc2ccc(C(F)(F)F)cc2)[C@H](OC(=O)Nc2ccccc2)[C@H]1OC(=O)Nc1ccccc1`, for which the composite z-score in assay [1] is 2.65; in assay [2], 1.25; in [3] it was 1.15; in assay [4], 0.737; in [5], 1.29; in assay [6], 0.805. In addition, the composite z-score in the assay with Lefty1 was 0.88; in [8] it was 1.33. For the same compound, the z-score is -1.89 in [7] and -0.579 (inactive) in [9].
In the case of `CC(C)CN1C(=O)[C@@]2(Cc3ccccc31)c1ccccc1C(=O)N(Cc1ccccc1)[C@H]2c1ccc(CO)cc1`, the composite z-score was -0.966 in assay [1]; -1.28 in [2]; -0.457 in assay [3]; -0.492 in [4]; -1.72 in [5]; -0.776 in assay [6]. The composite z-score in the assay with Lefty1 was -0.78; in assay [8] it was 0.145. Moreover, the z-score was -0.204 in assay [7] and -0.336 (inactive) in assay [9].
Consider `O=C1NC(=O)C2C1C=CC(C(O)c1ccc3c(c1)OCO3)N2Nc1ccc(Cl)cc1Cl` (stereo not given), for which the composite z-score in assay [1] was 1.24; in [2] it was 0.453; in [3], 0.822; in assay [4], 0.0542; in assay [5] it was 0.579; in assay [6], -0.0317. In addition, the composite z-score stood at 0.194 in the assay with Lefty1 and 0.698 in assay [8]. The values for the z-score in assay [7] and in [9] were 0.512 and -0.109 (inactive), respectively.
Consider `Cc1ccc(-c2cccc(=O)o2)cc1`, for which the composite z-score is -1.57 in assay [1]; -0.935 in assay [2]; -0.404 in [3]; -0.551 in assay [4]; 0.272 in assay [5]; 0.156 in assay [6]. The composite z-score in the assay with Lefty1 is -0.33; in assay [8], -0.233. The z-score is -0.241 in [7] and -1.23 (inactive) in assay [9].
As to `Cc1ccc(N2C(=O)c3ccccc3[C@](C)(C(=O)NC(C)C)[C@@H]2c2ccc(CO)cc2)nc1`, the composite z-score in [1] is -2.03; in assay [2], -1.29; in [3], -1.72; in assay [4], -2.28; in [5], -0.739; in assay [6], -0.276. For the same compound, the results for the composite z-score (in the assay with Lefty1; in assay [8]) were -2.28 and 0.654, respectively. The z-score is 0.0388 in [7] and -1.01 (inactive) in assay [9].
`CCCN1C(=O)[C@@H]2Cc3c([nH]c4ccccc34)[C@@H](c3cccc(O)c3)N2C1=O`: the composite z-score in assay [1] is -0.147; in assay [2], 0.483; in assay [3], 0.131; in assay [4], 0.321; in assay [5], 0.374; in [6] it was 0.428. For the same compound, the figures for the composite z-score (in the assay with Lefty1; in assay [8]) were 0.287 and -0.0455, respectively. Besides, the values for the z-score in [7] and in [9] were 0.233 and 0.718 (inactive), respectively.
As to `COC(=O)C(CC#Cc1ccc2c(c1)[C@]1(C(=O)N2)[C@H](C(=O)N2CCc3cc(OC)c(OC)cc3C2)[C@H]2C(=O)O[C@H](c3ccccc3)[C@H](c3ccccc3)N2[C@@H]1c1ccc(O)cc1)C(=O)OC`, the composite z-score was 2.77 in [1]; 1.22 in assay [2]; 0.695 in assay [3]; 0.867 in assay [4]; 1.49 in assay [5]; 1.84 in [6]. Besides, the composite z-score in the assay with Lefty1 was determined as 1.14; in [8], 0.664. The values for the z-score in assay [7] and in assay [9] were -1.48 and 8.96 (active), respectively.
